# An excerpt weighted towards active compounds, which were near 3.1% of everything screened.
# SKKanGAS inh = S. pyogenes SKKanGAS growth inhibitors in kanamycin, primary screen, streptokinase expression inhibitor project, SKKanGAS strain, BacTiter-Glo luminescence; 6 h; inhibition, % at 7.5 µM; hit rate 1.3% among 300,000; AID 1662, 2009;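 active = mean replicate score, as percent of positive control median, at least 50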;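 note: strain carries kanamycin resistance gene driven by streptokinase promoter and grows in 40 µg/ml kanamycin; loss of luminescence reflects streptokinase promoter inhibition or plain growth inhibition; 0% = median of DMSO wells and 100% = positive control at its reference dose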
# PP1 counter = PP1-alpha phosphatase inhibitors, primary screen, counter-screen for PP5 inhibitor project, biochemical, fluorescence, OMFP substrate, single point. Serine/threonine-protein phosphatase PP1-alpha catalytic subunit (Homo sapiens), P62136. purified PP1alpha. inhibition, % at 6.7 µM. hit rate 0.9% among 320,000. AID 2235, 2010;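 active = inhibition above the mean inhibition of all tested compounds plus 3 SD, computed separately for each screening campaign, cut at about 15% in these data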
# Target sequence (P62136 whole entry, looked up): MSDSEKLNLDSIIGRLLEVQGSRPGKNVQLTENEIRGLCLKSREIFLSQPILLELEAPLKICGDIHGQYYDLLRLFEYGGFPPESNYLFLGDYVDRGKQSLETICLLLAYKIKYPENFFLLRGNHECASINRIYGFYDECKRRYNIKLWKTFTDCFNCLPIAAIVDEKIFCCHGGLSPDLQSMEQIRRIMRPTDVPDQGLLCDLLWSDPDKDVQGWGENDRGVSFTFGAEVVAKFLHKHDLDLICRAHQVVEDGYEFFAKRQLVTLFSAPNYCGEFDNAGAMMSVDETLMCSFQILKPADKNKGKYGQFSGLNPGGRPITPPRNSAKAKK
# Beta cell apopt = inhibitors of cytokine-induced beta cell apoptosis, primary screen, luminescence; INS-1E cytokine-induced death, ATP luminescence, 48 h; percent of positive-control rescue, neutral wells zero; protection from apoptosis, % (concentration not given with the values); hit rate 0.8% among 300,000;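 active = Every replicate reaches about 75%, or at least half do and their mean reaches it too, limit read from the data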;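 note: 0% = cytokine-treated negative control wells and 100% = positive control rescue; higher means more ATP so stronger rescue from cytokine killing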
# CSC inhib = cancer stem cell viability inhibitors, primary screen, luminescence. cancer stem cell-like cells viability. inhibition, % at 7.5 µM. hit rate 1.1% among 300,000. AID 2717, 2010; in the data active = inhibition above about 75%; tested in HMLE shEcad cells
# PP5 primary = PP5 phosphatase inhibitors, primary screen, biochemical, fluorescence. Serine/threonine-protein phosphatase 5 (Homo sapiens), P53041. purified PP5c, OMFP substrate fluorescence. inhibition, % at 6.7 µM. hit rate 0.18% among 320,000;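 active = inhibition above the campaign's mean inhibition across all tested compounds plus 3 SD, cut at about 9.5% in these data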;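 note: 0% = DMSO only and 100% = 100 µM cantharidin control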
# * marks the source's active call; other numbers are inactive results; / = not tested or not shown.
SMILES,SKKanGAS inh,PP1 counter,Beta cell apopt,CSC inhib,PP5 primary
CCn1cc(C(=O)NCc2ccco2)c(=O)c2cc(S(=O)(=O)N3CC(C)CC(C)C3)ccc21 (stereo not given),8,1,26,83*,2
O=C(Nc1cccc(C(F)(F)F)c1)Nc1ccc(N2CCCC2)c(S(=O)(=O)Nc2ccccc2Cl)c1,39,6,103*,78*,1
COc1ccc2cc(C(=O)N3CCC(Cc4ccccc4)CC3)[nH]c2c1,1,2,-5,1,4
Cc1onc(-c2ccccc2)c1C(=O)NCc1ccc2c(c1)OCO2,-9,-2,1,-8,0
Cc1cc(C(=O)N/N=C/c2c(C)nn(-c3ccccc3)c2C)n[nH]1,-3,-3,-5,3,0
Cc1ccc(CSc2ccc3nnc(-c4ccccn4)n3n2)cc1,0,16*,6,-5,0
COCCn1c(N)c(N(Cc2ccccc2)C(=O)CSCC(=O)Nc2ccc(C)cc2)c(=O)[nH]c1=O,-4,1,0,-12,1
COc1cc(F)ccc1CN1CCC(n2nccc2NC(=O)C2CCOC2)CC1 (stereo not given),52*,1,/,-2,2
COc1ccc(NC(=O)CN(C)C(=O)/C=C/c2cn(-c3ccccc3)nc2-c2cccs2)cc1,7,-6,-4,2,0
Cc1cc(C)n(C(C)CNS(=O)(=O)c2ccc(C)c(C)c2)n1 (stereo not given),-2,-5,-6,-6,-1
Cc1ccc(CC(=O)c2ccc(Cl)cc2)cc1,2,0,-11,-7,1
Cc1cccn2c(/C=N/OCc3cccc(F)c3)c(-c3ccc(Cl)cc3)nc12,20,4,5,85*,2
COc1ccc(Cl)cc1S(=O)(=O)N1CCCC(C(=O)N2CCOCC2)C1 (stereo not given),-4,-7,8,-2,4
CCOC(=O)c1ccc(NC2=CC(=O)C(=O)c3ccccc32)cc1,70*,0,40,-7,5
Cc1ccc(/C=N/NC(=O)c2ccc3c(c2)OCCO3)s1,17,-2,8,92*,-2
COc1ccc(Br)cc1/C=C/c1ccc2cccc(O)c2n1,100*,15,20,28,0
COc1ccc(C(C(=O)NCC2CCCO2)N(C(=O)c2snc(C(N)=O)c2N)c2ccccc2C)cc1OC (stereo not given),-1,1,-5,-8,1
O=C(NCCc1ccccc1)c1cc(-c2ccccc2)c(N2CCOCC2)s1,6,-4,5,81*,6
Oc1ccc(CNc2ccc(F)cc2)c2cccnc12,4,5,92*,27,2
COc1ccc(C2c3c(ncn(CCCO)c3=N)Oc3ccc4ccccc4c32)cc1 (stereo not given),8,3,5,18,2
Cc1cccc(N2CCN(C(=O)c3ccc4c(c3)c(C)c(C)n4C)CC2C)c1 (stereo not given),9,5,-10,60,4
CCCCOc1ccc(/C=C/C(=O)OCC(=O)N2CC(=O)Nc3ccccc32)cc1OCC,3,2,3,/,5
COc1ccc(-c2cc(=O)n(-c3ccc([N+](=O)[O-])cc3)[nH]2)cc1,25,15,5,126*,9
COc1cc(/C=C2\CC/C(=C\c3cc(OC)c(O)c(OC)c3)C2=O)cc(OC)c1O,/,1,89*,86*,1
CC1CCCCN1c1cc(C#N)c(C#N)cc1[N+](=O)[O-] (stereo not given),12,1,7,81*,-1
SMILES,SKKanGAS inh,PP1 counter,Beta cell apopt,CSC inhib,PP5 primary
CC(C)c1ccc(C2(C)NC(=O)N(CC(=O)NCC3COc4ccccc4O3)C2=O)cc1 (stereo not given),/,-1,-7,3,6
COc1ccc(NS(=O)(=O)c2ccc(-c3coc(C)n3)cc2)cc1OC,-1,5,107*,0,-1
CC(=O)CSc1ncnc2nc[nH]c12,-4,0,-8,-2,2
FC(F)(F)c1ccccc1NC(=S)N1CCN(Cc2ccc3c(c2)OCO3)CC1,0,0,82*,/,0
O=C(CN1CCCc2ccccc21)N/N=C/c1ccccc1O,15,4,99*,38,0
CCN(CC(=O)Nc1c(F)cccc1F)C(=O)CCc1nc2cc(S(=O)(=O)N3CCOCC3)ccc2n1C,-2,-3,0,-8,-1
Cc1sc2ncnc(NCC(O)c3ccc([N+](=O)[O-])cc3)c2c1C (stereo not given),1,-3,79*,-7,4
Cc1ccccc1-c1nnc(SCC(=O)N(C)C2CCS(=O)(=O)C2)n1C (stereo not given),/,/,0,-18,/
Cc1nn(Cc2ccccc2)c(C)c1C(=O)OCC(=O)c1cc(C)n(CC(F)(F)F)c1C,1,4,9,78*,6
